Reference: PubChem BioAssay AID1159580 (chemical genetic matrix, 2015)
The campaign covered roughly 5,500 compounds. About 2,000 (36%) were called active. Inconclusive results (about 18%) are left out. Some of the results follow. A number with no mark means an inactive call. Rule as the data show it: active = normalized growth mostly below about 0.91 (no sharp cut-off); inconclusive = no clear call, values can overlap the other calls; inactive = mostly above about 0.92.

Assay: chemical genetic growth profiling, strain panel (AID 1159580);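 also: tested at 20 µM; growth read once vehicle control cultures reached saturation at 30 °C; 1 = growth at the plate median or of vehicle wells; lower values mean less growth of the strain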
Details: S. cerevisiae deletion strains, growth OD
[1] = locus YAL040C, strain CLN3, active compounds read low
[2] = locus YCL061C, strain MRC1 (second series), active compounds read low
[3] = locus YDR363W, strain ESC2, active compounds read low
[4] = locus YER002W, strain NOP16, active compounds read low
[5] = locus YGR229C, strain SMI1, active compounds read low
[6] = locus YMR307W, strain GAS1, active compounds read low
[7] = locus YNL175C, strain NOP13, active compounds read low
[8] = locus YNL197C, strain WHI3, active compounds read low
[9] = locus YNL224C, strain SQS1, active compounds read low
[10] = locus YOR083W, strain WHI5 (second series), active compounds read low

O=C1Nc2ccccc2/C1=C\c1cccc([N+](=O)[O-])c1
normalized growth (locus YAR019C, strain CDC15, active compounds read low): 0.974
normalized growth (locus YBL105C, strain PKC1, active compounds read low): 0.967
normalized growth (locus YBR135W, strain CKS1, active compounds read low): 0.974
normalized growth (locus YBR136W, strain MEC1, active compounds read low): 0.972
normalized growth (locus YBR160W, strain CDC28, active compounds read low): 0.979
normalized growth (locus YDL017W, strain CDC7, active compounds read low): 0.97
normalized growth (locus YDL028C, strain MPS1, active compounds read low): 0.971
normalized growth (locus YDL101C, strain DUN1, active compounds read low): 0.97
normalized growth (locus YDL108W, strain KIN28, active compounds read low): 0.968
normalized growth (locus YDL132W, strain cdc53, active compounds read low): 0.962
normalized growth (locus YDL214C, strain PRR2, active compounds read low): 0.983
normalized growth (locus YDR052C, strain DBF4, active compounds read low): 0.97
normalized growth (locus YDR054C, strain cdc34, active compounds read low): 0.957
normalized growth (locus YDR226W, strain ADK1, active compounds read low): 0.969
normalized growth (locus YDR477W, strain SNF1, active compounds read low): 0.971
normalized growth (locus YER123W, strain YCK3, active compounds read low): 0.985
normalized growth (locus YER133W, strain GLC7, active compounds read low): 1
normalized growth (locus YFL009W, strain cdc4, active compounds read low): 0.965
normalized growth (locus YFL029C, strain CAK1, active compounds read low): 0.982
normalized growth (locus YFR003C, strain YPI1, active compounds read low): 0.965
normalized growth (locus YFR019W, strain FAB1, active compounds read low): 0.987
normalized growth (locus YFR028C, strain CDC14, active compounds read low): 0.961
normalized growth (locus YGR040W, strain KSS1, active compounds read low): 0.967
normalized growth (locus YGR052W, strain FMP48, active compounds read low): 1.02
normalized growth (locus YGR092W, strain DBF2, active compounds read low): 0.921
normalized growth (locus YHR030C, strain SLT2, active compounds read low): 0.959
normalized growth (locus YHR079C, strain IRE1, active compounds read low): 0.913
normalized growth (locus YHR082C, strain KSP1, active compounds read low): 1.06
normalized growth (locus YHR205W, strain SCH9, active compounds read low): 0.848
normalized growth (locus YIL147C, strain SLN1, active compounds read low): 0.967
normalized growth (locus YJL095W, strain BCK1, active compounds read low): 0.955
normalized growth (locus YJL128C, strain PBS2, active compounds read low): 0.923
normalized growth (locus YJL157C, strain FAR1, active compounds read low): 0.985
normalized growth (locus YJR016C, strain ILV3, active compounds read low): 0.967
normalized growth (locus YJR066W, strain TOR1 (second series), active compounds read low): 0.981
normalized growth (locus YJR066W, strain TOR1, active compounds read low): 1.05
normalized growth (locus YKL048C, strain ELM1, active compounds read low): 0.971
normalized growth (locus YKL067W, strain YNK1, active compounds read low): 0.995
normalized growth (locus YKL101W, strain HSL1, active compounds read low): 0.967
normalized growth (locus YKL193C, strain SDS22, active compounds read low): 0.963
normalized growth (locus YKL203C, strain TOR2, active compounds read low): 1.05
normalized growth (locus YLR113W, strain HOG1, active compounds read low): 0.939
normalized growth (locus YLR133W, strain CKI1, active compounds read low): 0.975
normalized growth (locus YLR403W, strain SFP1, active compounds read low): 0.907
normalized growth (locus YML070W, strain DAK1, active compounds read low): 0.993
normalized growth (locus YMR001C, strain CDC5, active compounds read low): 0.97
normalized growth (locus YMR205C, strain PFK2 (second series), active compounds read low): 0.994
normalized growth (locus YMR277W, strain FCP1, active compounds read low): 0.969
normalized growth (locus YNL006W, strain LST8, active compounds read low): 0.979
normalized growth (locus YNL020C, strain ARK1, active compounds read low): 0.959
normalized growth (locus YNL161W, strain CBK1, active compounds read low): 0.965
normalized growth (locus YNL183C, strain NPR1, active compounds read low): 1.05
normalized growth (locus YNL207W, strain RIO2, active compounds read low): 0.963
normalized growth (locus YNL222W, strain SSU72, active compounds read low): 0.986
normalized growth (locus YNL307C, strain MCK1 (second series), active compounds read low): 0.957
normalized growth (locus YOL078W, strain AVO1, active compounds read low): 0.966
normalized growth (locus YOL136C, strain PFK27, active compounds read low): 0.985
normalized growth (locus YOR061W, strain CKA2, active compounds read low): 0.991
normalized growth (locus YOR119C, strain RIO1, active compounds read low): 1.07
normalized growth (locus YOR231W, strain MKK1, active compounds read low): 1.04
normalized growth (locus YOR329C, strain SCD5, active compounds read low): 0.973
normalized growth (locus YPL031C, strain PHO85, active compounds read low): 0.972
normalized growth (locus YPL153C, strain RAD53, active compounds read low): 0.992
normalized growth (locus YPL204W, strain HRR25, active compounds read low): 0.968
normalized growth (locus YPL209C, strain IPL1, active compounds read low): 0.974
normalized growth (locus YPL256C, strain CLN2, active compounds read low): 0.954
normalized growth (locus YPR025C, strain CCL1, active compounds read low): 0.978
normalized growth (locus YPR106W, strain ISR1, active compounds read low): 0.973
normalized growth (locus YPR111W, strain DBF20, active compounds read low): 0.966
normalized growth (strain NNK1, active compounds read low): 0.967
normalized growth (strain TSCII, active compounds read low): 0.963

CN(C)c1ccc(/C=C2\C(=O)Nc3ccccc32)cc1
normalized growth [1]: 0.95
normalized growth [2]: 0.993
normalized growth [3]: 0.963
normalized growth [4]: 0.877 (active)
normalized growth [5]: 0.93
normalized growth (locus YJR075W, strain HOC1, active compounds read low): 0.972
normalized growth [6]: 0.984
normalized growth [7]: 0.809 (active)
normalized growth [8]: 0.942
normalized growth [9]: 0.891 (active)
normalized growth [10]: 0.786 (active)
normalized growth (locus YPL055C, strain LGE1, active compounds read low): 0.972

Cc1cc(C)c(/C=C2\C(=O)Nc3ccccc32)[nH]1
normalized growth (locus YAL013W, strain DEP1, active compounds read low): 0.967
normalized growth [1]: 1.06
normalized growth [2]: 0.994
normalized growth (locus YDR150W, strain NUM1, active compounds read low): 0.939
normalized growth [3]: 0.987
normalized growth [4]: 0.999
normalized growth (locus YGR078C, strain PAC10, active compounds read low): 0.991
normalized growth [5]: 0.917
normalized growth (locus YMR263W, strain SAP30, active compounds read low): 0.99
normalized growth [6]: 0.887 (active)
normalized growth (locus YNL128W, strain TEP1, active compounds read low): 0.935
normalized growth (locus YNL153C, strain GIM3, active compounds read low): 0.872
normalized growth [7]: 0.992
normalized growth [8]: 0.934
normalized growth [9]: 0.929
normalized growth [10]: 0.847 (active)
